TDP1 cell CPT – qHTS for Inhibitors of human tyrosyl-DNA phosphodiesterase 1 (TDP1): qHTS in cells in presence of CPT; AID 686979, 2013; Potency, µM (doses to about 46.2 µM), for inactives: at the highest dose activity change, negative = growth inhibition, most hits filed as inhibitors; chicken DT40 Tdp1-/-;hTDP1 cells + 20 nM CPT, ATP luminescence, 48 h; hit rate 12% among 420,000; note: potency is the fitted concentration of half-maximal effect; nearly all actives have a fitted effect of over 55% in size
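Chicken DT40 Tdp1-/- cells complemented with human TDP1, 400 cells/well, exposed to compounds plus 20 nM camptothecin for at least 48 h at 37 C; viability read as ATP content by CellTiter-Glo luminescence.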
HT1080NT lethal – qHTS for induction of synthetic lethality in tumor cells producing 2HG: qHTS for the HT-1080-NT fibrosarcoma cell line; Potency, µM (highest dose often 46.1 µM), for the others: top-dose activity, negative = less viability, usual class: cytotoxic; HT-1080-NT fibrosarcoma viability, CellTiter-Glo ATP luminescence, 48 h; AID 686970, 2013; hit rate 1.6% among 360,000;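 note: NT is the 2HG producing partner of a matched IDH1 knockdown line; potency is the fitted concentration of half-maximal effect; 0% = DMSO-treated cells and -100% = media-only wells without cells; nearly all actives have a fitted effect of over 55% in size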
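A 48-hour cytotoxicity screen used HT-1080-NT cells plated 2 hours before compound delivery. ATP-based CellTiter-Glo luminescence measured viability, normalized to DMSO and no-cell controls.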
IL1B secr inh – qHTS for Inhibitors of Inflammasome Signaling: IL-1-beta AlphaLISA Primary Screen; THP-1 LPS/ATP IL-1B secretion, AlphaLISA, 16 h; hits give low values; AID 743279, 2014; activity change, % at 57.5 µM; hit rate 4.7% among 360,000; in the data active = activity change below about -50%; inconclusive = mostly about -30% to -49%
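THP-1 cells pretreated 1 hr with compounds (up to 57.5 uM final), then stimulated with LPS (250 ng/mL final) plus ATP (1.25 mM final); secreted IL-1B measured by AlphaLISA after 16 hr, decreased signal indicating inhibition.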
HT1080 IDH1KD tx – qHTS for induction of synthetic lethality in tumor cells producing 2HG: qHTS for the HT-1080-IDH1KD cell line. HT-1080 IDH1 knockdown viability, ATP luminescence, 48 h. Potency, µM (titrated, usually from 46.1 µM), for the others: at the highest dose activity, negative = toxicity, actives largely listed as cytotoxic. hit rate 2% among 360,000. AID 686971, 2013;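 note: potency is the fitted concentration of half-maximal effect; 0% = DMSO wells and -100% = cell-free medium wells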
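Assay cells: HT-1080 with IDH1 knockdown, 750 per well, RPMI/5% FBS. Exposure: 48 h at 37 °C following 2 h pre-incubation. Read: CellTiter-Glo luminescence; fitted concentration-response, curve class assigned.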
DT40 TDP1 no CPT – qHTS for Inhibitors of human tyrosyl-DNA phosphodiesterase 1 (TDP1): qHTS in cells in absence of CPT | DT40 Tdp1-/- hTDP1 cells, no CPT, ATP luminescence, 48 h | Potency, µM (series often up to 46.2 µM), without a hit: at the top dose activity change, negative = growth inhibition, most hits filed as inhibitors | hit rate 15% among 420,000; note: potency is the fitted concentration of half-maximal effect; nearly all actives have a fitted effect of over 55% in size
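Camptothecin absent (DMSO only). Human TDP1-complemented DT40 knockout cells, 400 cells/well, 37 °C for minimum 48 hr; ATP measured via CellTiter-Glo, 30 min dark incubation, luminescence.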
Starred values were filed as active, the others as inactive; ? = inconclusive; · = no result shown; ! = not confirmed by another sample; [ ] = remark or other dose. A selection: hits, their analogues and other compounds. The true share with any hit is near 19%. Unless noted, calls come from the whole dose curve; as a rule, active = well fitted curve in the direction sought with a large enough effect; inconclusive = small, poorly fitted or top-dose-only effect, or another doubt; inactive = no such curve, though single readings can be large; an effect the other way counts as inactive or inconclusive. Unless noted, % is set by controls: 0 for no effect and ±100 for the full control effect.

SMILES	TDP1 cell CPT	HT1080NT lethal	IL1B secr inh	HT1080 IDH1KD tx	DT40 TDP1 no CPT
O=C(O)/C=C\C(=O)Nc1ccccc1C#Cc1ccc(Br)cc1	?	?	-98*	?	?
COc1cccc(C(=O)NCC(=O)N2CCN(c3ccc(C(F)(F)F)cn3)CC2)c1	7.3µM*	-20%	20	-17%	4.1µM*
CN(c1ccc(OCC(=O)NCCc2ccccc2)cc1)S(=O)(=O)c1ccc(Cl)cc1	?	-11%	-6	0%	?
COc1ccc(-c2ccc(/C=C3\C(=O)N(c4ccccc4)N=C3c3ccccc3)o2)c([N+](=O)[O-])c1	?	0%	5	1%	21µM*
Cc1ccc(N2C(=O)C3C4C=CC(CC4)C3C2=O)c([N+](=O)[O-])c1 (stereo not given)	12%	6%	-4	13%	0%
O=C(CN1C(=O)CCC1=O)Nc1nc(-c2nc3ccccc3s2)cs1	11%	13%	-57*	18%	-14%
COc1ccccc1NC(=O)c1cc(S(=O)(=O)NC2CCCC2)ccc1F	?	-3%	?	-11%	4%
CC1CN(CCC(=O)N2CCCC(C(=O)c3nccn3C)C2)Cc2cc(Cl)ccc2O1 (stereo not given)	23%[9.04 µM]	·	·	·	-18%
CC(OC(=O)c1ccc(C(C)(C)C)cc1)C(=O)NC1CCCCC1C (stereo not given)	?	0%	0	-1%	?
O=C(Nc1ccc(F)cc1)C(c1ccnc2ccccc12)N1CCN(c2cccc(C(F)(F)F)n2)CC1 (stereo not given)	?	?	2	?	21µM*
CCCOc1ccc(F)cc1-c1cc(C(=O)Nc2ccc(OC)cc2OC)[nH]n1	?	7%	-13	8%	18µM*
Cc1ccc(S(=O)(=O)N(C)C)cc1NC(=O)c1c(-c2c(F)cccc2Cl)noc1C	-13%	-1%	12	-10%	-22%
Cc1ccc(Nc2nc(N/N=C/c3c[nH]c4ccccc34)nc(N3CCOCC3)n2)cc1	21µM*	?	-67*	?	8.2µM*
COC(=O)CS(=O)(=O)c1ccsc1C(=O)Nc1ccc(F)cc1	-1%	-23%	-5	-4%	-9%
Cc1ccc2c(C)c(C(=O)N3CCN(c4cnccn4)CC3)oc2c1C	?	2%	-63*	-8%	18µM*
CCN(Cc1ccc(O)cc1)CC1CCCN(CCc2cccc(F)c2)C1 (stereo not given)	16µM*	?	-17	?	?
CCN1C(=O)CC(CC(=O)N2CCCCC2c2nccs2)(c2ccccc2C)C1=O (stereo not given)	-2%[9.04 µM]	·	·	·	-12%
COc1ccc(Cl)c(-c2cc(C(=O)Nc3ccc(C)c(NS(C)(=O)=O)c3)[nH]n2)c1	?	-15%	-30	?	?
Cc1ccc(C(=O)N2CC3(C(C)C)CN(C(=O)c4ccc(C)cc4)CC(C(C)C)(C2)C3=O)cc1	?	6%	31	7%	15µM*
Cc1nc2ccc(NC(=O)c3oc4ccc(F)cc4c3C)cc2s1	-5%	0%	9	1%	9%
O=C(NNc1c(Cl)cc(Cl)cc1Cl)C1CCC1	-4%	4%	-4	-2%	-22%
Cc1ccc2ccccc2c1C(O)c1ncc(-c2ccccc2Cl)[nH]1 (stereo not given)	26µM*	?	-13	?	?
CC(C)Oc1ccc(CC(=O)NNC(=S)Nc2ccccc2)cc1	?	-1%	16	-2%	?
COc1ccc(/C=N/NC(=O)c2cccc(COCC(F)(F)C(F)F)c2)cc1	-26%	-11%	-8	?	-18%
Cc1ccc(C)c(Cn2c3ccccc3c3cnn(CC(=O)NC(C)CCc4ccccc4)c(=O)c32)c1 (stereo not given)	3.3µM*	·	·	·	3.3µM*
SMILES	TDP1 cell CPT	HT1080NT lethal	IL1B secr inh	HT1080 IDH1KD tx	DT40 TDP1 no CPT
COc1ccc(C(=O)NC(=S)Nc2ccc(N3CCOCC3)c(Cl)c2)cc1[N+](=O)[O-]	13µM*	-1%	7	0%	21µM*
CC(C)Cn1c(O)c(N=NC(=O)c2cccc(S(=O)(=O)N3CCCCC3)c2)c2ccccc21	16µM*	3%	?	-2%	13µM*
CCCOc1ccc(CSc2nnc(CCC)n2N)cc1	-19%	-1%	-14	0%	-23%
COc1ccc(NC(=O)C(OC(=O)Cn2cnc3c2c(=O)n(C)c(=O)n3C)c2ccccc2)cc1Cl (stereo not given)	1%	9%	-13	-1%	12%
CCN(CC)S(=O)(=O)c1cccc(NC(=O)COC(=O)c2[nH]c(C)c(C(C)=O)c2C)c1	1.8µM*	0%	53	?	1µM*
COc1ccc(-c2ccc(-c3nc4ccc(C)cn4c3NC3CCCCC3)cc2OC)cc1	10µM*	?	-55*!	?	13µM*
Cc1ccc(S(=O)(=O)/N=C(/c2ccc(F)cc2)N2CCCCC2)cc1	6%	1%	-5	8%	-3%
O=C(NCc1ccc(F)cc1)C1CCCN(c2ncnc3onc(-c4ccc(F)cc4)c23)C1 (stereo not given)	21µM*	·	·	·	16µM*
CCN(CC(=O)NC(C)(C)C)C(=O)CCl	21µM*	5%	-55*	0%	13µM*
CCc1ccc(C(=O)N2CCC(c3nc(-c4ccc(S(=O)(=O)N5CCCC5)cc4)no3)CC2)cc1	?	·	·	·	21µM*
COc1cccc(NC(=O)CSc2nc(C3CC3)nc3ccccc23)c1	1%	-25%	-12	-22%	-9%
O=C(CSc1nnc(-c2c[nH]c3ccccc23)o1)N(Cc1ccccc1)c1ccc(F)cc1	?	?	-65*	-29%[9.24 µM]	?
O=C(Nc1ccccc1F)Nc1ccccc1OC(F)F	-6%	12%	-13	14%	12%
CCOC(=O)C1(Cc2ccc(OC)cc2)CCN(C(=O)CCN2CCCC2=O)CC1	-11%	0%	-7	-1%	-8%
COc1cc2c(cc1NC(=S)Nc1cccc(C)c1)oc1ccccc12	?	10µM*	-3	?	?
Cn1c2ccccc2c2ccc3c(c21)C(=O)C=CC3=O	0.41µM*	13%	?	23%	0.52µM*
N=c1c2ccccc2nc2n1CCCCC2	0%	-5%	2	-5%	-29%
O=C(OC1CCOC1=O)C1CCN(S(=O)(=O)c2c(Cl)cccc2Cl)CC1 (stereo not given)	-4%	-3%	?	-4%	3%
CCC(=O)N[C@@H]1c2ccccc2C2(CCN(Cc3cnc(N(C)C)s3)CC2)[C@H]1OC	35%[9.04 µM]	·	·	·	-3%
Cc1ccc(OCC(=O)Nc2ccc3nc(SCC(N)=O)sc3c2)cc1	-17%	·	·	·	-23%

Screens (PubChem)
